# Source: PubChem (SRMLSC)
# The full list was thinned out, with hits kept by preference.
# MRP resist rev: reverses drug resistance mediated by MRP. H69AR cells + 2 uM doxorubicin, CellTiter-Glo, 72 h. differential viability (reversal), % at 10 µM. 0.04% of 85,000 active. AID 602;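 active = viability drop by adding the cancer drug above about 55%, with treated viability meeting a 40% cutoff, limit read from the data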;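 also: larger differential means the compound sensitizes cells more to doxorubicin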
# MRP1 act: activators of MRP-1 | H69AR cells + doxorubicin, viability rescue, CellTiter-Glo | viability increase, % at 10 µM | 0.61% of 140,000 active;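 active = viability gain under doxorubicin at or above a set limit, the compound median plus 3 SD, cut at about 4.7% in these data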;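 also: MRP-1 overexpressing cells given doxorubicin 25 µM after compound pretreatment; 18-22 h compound pretreatment then 72 h with doxorubicin before readout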
# Numbers stand for hits; n = inactive; x = not tested or not shown.
SMILES,MRP resist rev,MRP1 act
O=c1nc2n(c3ccc(Br)cc13)CCS2,n,n
NNC(=O)CNC(c1ccccc1)c1cc(Br)ccc1NC(=O)c1ccc(Br)cc1 (stereo not drawn),x,n
CCCCOc1ccc(/C=C/C(=O)Nc2ccc([N+](=O)[O-])cc2C)cc1,x,5.8
O=C(N/N=C/c1cc([N+](=O)[O-])cc([N+](=O)[O-])c1O)/C(=C\c1cccs1)NC(=O)c1ccccc1,x,4.8
O=C(O)c1cccc(N2C(=O)C3CC=CCC3C2=O)c1 (stereo not drawn),n,n
COc1cc(NS(=O)(=O)c2ccc(NC(C)=O)cc2)nc(OC)n1,n,n
COc1cccc(C(c2c(NC(=O)c3ccccc3)sc(C)c2C)N2CCN(C)CC2)c1 (stereo not drawn),x,n
CC(C)(C)c1ccccc1OCC(=O)Nc1ncn[nH]1,n,n
CCN(CC)S(=O)(=O)c1ccc2c(c1)nc(CCC(=O)Nc1ccc3c(c1)OCO3)n2CC,x,n
NS(=O)(=O)c1ccc(NC(=O)C2CCCO2)cc1 (stereo not drawn),n,n
CCCCNc1oc(-c2ccc(OC)cc2)nc1S(=O)(=O)c1ccccc1,n,6.2
CCOC(=O)C1=C(C)N=c2s/c(=C\c3ccc(OC(C)=O)cc3)c(=O)n2C1/C=C/c1ccccc1 (stereo not drawn),x,6.7
CCN1CCN(Cc2nc3c(c(=O)n(C)c(=O)n3C)n2C(C)C(C)=O)CC1 (stereo not drawn),n,n
CCN1CC(c2ccccc2)C(c2ccc(Cl)cc2)=N1 (stereo not drawn),x,n
Clc1ccc(CNc2nc(CN3CCOCC3)nc3scc(-c4ccccc4)c23)cc1,x,n
COc1cc(NC(=O)c2ccccc2-c2ccccc2)cc(OC)c1,x,n
COc1ccc(Cl)cc1N(CC(=O)NC(C(C)C)C(C)C)S(C)(=O)=O,x,n
COc1cc(OC)c(OC)cc1/C=C/C(=O)c1ccc(NS(=O)(=O)c2ccc(C)cc2)cc1,x,n
COC(=O)c1sc2nc3c(cc2c1N)C(=O)CC(C)(C)C3,n,n
NC12CC3CC(C1)CC(CO)(C3)O2,n,n
COc1cc(CCC(=O)Nc2cccc(S(=O)(=O)N(C)C)c2)cc(OC)c1OC,x,n
COC(=O)C(C)(C)ONC(=O)Nc1ccccc1,x,n
Brc1ccc(OCc2nc(-c3ccccn3)n[nH]2)cc1,n,8.4
O=C(NC(=S)Nc1c(Cl)ccc2nsnc12)c1ccco1,x,n
O=C(NNC(=S)Nc1cccc(C(F)(F)F)c1)c1cccc(Cl)c1,x,n
SMILES,MRP resist rev,MRP1 act
CCSc1nnc(-c2ccc(C)cc2)c2ccccc12,x,5.6
Cc1ccccc1N=C(NOCc1ccc(Cl)cc1Cl)c1nonc1N,n,n
c1ccc2nc(N3CCOCC3)cnc2c1,n,n
CC(C)(C)NC(NC(=O)Cc1ccccc1)C(Cl)(Cl)Cl (stereo not drawn),x,5.3
O=C(Cn1cc(C(F)(F)F)ccc1=O)N/N=C/c1ccc(Cl)cc1,x,n
O=C(N/N=C/c1cccnc1)C(O)c1ccccc1 (stereo not drawn),x,n
CC(=O)c1cccc(S(=O)(=O)NCC2CCCCC2)c1,x,n
CC(C)(C)NC(=O)COC(=O)c1snc(C(=O)NC2CCCCC2)c1N,n,n
COCCNc1oc(-c2ccccc2Cl)nc1C#N,n,n
CC(=O)N1CCN=C1SCc1ccc(Br)cc1,n,9.4
S=C(NCc1ccccn1)Nc1ccccc1Cl,x,8.2
COC(=O)N/N=C/c1cccc(OCCSc2ccc(Cl)cc2)c1,x,n
COc1ccc(Oc2ccc(/C=C/C(=O)c3cccc(OC)c3)cc2[N+](=O)[O-])cc1,x,n
Brc1ccc(OCc2nnc3n2CCC3)cc1,x,7.0
Cc1ccc(-c2noc(C3CCCN(S(=O)(=O)c4ccc5ccccc5c4)C3)n2)o1 (stereo not drawn),n,7.3
CCOc1ccccc1Nc1nc(N)nc(CSc2nccc(C)n2)n1,n,n
Cc1nn(C)cc1/C=C1\SC(=S)NC1=O,x,n
COc1ccc(OC)c(-c2csc(NC(=O)C3c4ccccc4Oc4ccccc43)n2)c1,x,9.4
COc1ccc(Cl)cc1C(=O)Nc1ccc2c(c1)OCO2,n,15
Cc1noc(C)c1C(=O)Nc1ccc(F)c(F)c1,n,n
Cc1cc(N/N=C/c2ccc(O)cc2O)nc(-n2nc(C)cc2C)n1,x,5.3
O=C(/C=C/c1ccccc1)n1cnnc1SC/C=C/c1ccccc1,x,4.7
CCOc1ccccc1NC(=O)c1cccc(NC(=O)CC(c2ccccc2)c2ccccc2)c1,x,8.6
CCOC(=O)c1sc(-c2ccccc2)cc1NC(=O)Nc1ccccc1,x,6.0
Cc1cccc(N2CCN(C(=O)Cc3ccc(-n4c(=O)[nH]c5ccsc5c4=O)cc3)CC2)c1C,x,n
